TDP1 cell noCPT – qHTS for Inhibitors of human tyrosyl-DNA phosphodiesterase 1 (TDP1): qHTS in cells in absence of CPT. DT40 Tdp1-/- hTDP1 cells, no CPT, ATP luminescence, 48 h. Potency, µM (series often up to 46.2 µM), most hits filed as inhibitors. 420,000 compounds, 15% hits; also: nearly all actives have a fitted effect of over 55% in size
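Growth kinetics read by CellTiter-Glo luminescence after ≥48 hr at 37 °C. Cells: DT40 Tdp1-/- stably carrying human TDP1, 400 per well, compound exposure in the absence of CPT (DMSO vehicle).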
RORgamma inh – blocks mouse ROR gamma transcriptional activity; P51450; 310,000 compounds, 5.4% hits; Drosophila S2 Gal4-RORgamma UAS-luciferase reporter, 20 h; Potency, µM (highest dose often 53.6 µM), most hits filed as inhibitors; also: nearly all actives have a fitted effect of over 60% in size
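Using a luciferase readout, inhibitors were identified by reduced reporter activity in Drosophila cells coexpressing a copper-inducible Gal4–ROR gamma fusion and UAS-driven Photinus luciferase, incubated 20 hr after 700 uM copper sulfate.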
ELG1 repair inh – blocks ELG1-dependent DNA repair in HEK293T cells; 330,000 compounds, 2.3% hits; Potency, µM (doses to about 46.1 µM), hits mostly inhibitors; AID 504467; HEK293T ELG1-luciferase reporter, luminescence, 16 h; DNA damage induced by 5-fluorouridine; also: nearly all actives have a fitted effect of over 55% in size
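HEK293T cells expressing luciferase-tagged ELG1 (2,000/well) received 5-Fluorouridine plus compound or DMSO for 16 hr at 37 °C. Luciferase was read by ONE-Glo luminescence after 30 min at room temperature.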
12-LOX inh – blocks human arachidonate 12S-lipoxygenase. purified 12hLO, xylenol orange hydroperoxide absorbance. P18054. Potency, µM (top dose mostly 108 µM), usual class: inhibitors. AID 1671190. 580,000 compounds, 1.1% hits
Target sequence (P18054 whole entry, looked up): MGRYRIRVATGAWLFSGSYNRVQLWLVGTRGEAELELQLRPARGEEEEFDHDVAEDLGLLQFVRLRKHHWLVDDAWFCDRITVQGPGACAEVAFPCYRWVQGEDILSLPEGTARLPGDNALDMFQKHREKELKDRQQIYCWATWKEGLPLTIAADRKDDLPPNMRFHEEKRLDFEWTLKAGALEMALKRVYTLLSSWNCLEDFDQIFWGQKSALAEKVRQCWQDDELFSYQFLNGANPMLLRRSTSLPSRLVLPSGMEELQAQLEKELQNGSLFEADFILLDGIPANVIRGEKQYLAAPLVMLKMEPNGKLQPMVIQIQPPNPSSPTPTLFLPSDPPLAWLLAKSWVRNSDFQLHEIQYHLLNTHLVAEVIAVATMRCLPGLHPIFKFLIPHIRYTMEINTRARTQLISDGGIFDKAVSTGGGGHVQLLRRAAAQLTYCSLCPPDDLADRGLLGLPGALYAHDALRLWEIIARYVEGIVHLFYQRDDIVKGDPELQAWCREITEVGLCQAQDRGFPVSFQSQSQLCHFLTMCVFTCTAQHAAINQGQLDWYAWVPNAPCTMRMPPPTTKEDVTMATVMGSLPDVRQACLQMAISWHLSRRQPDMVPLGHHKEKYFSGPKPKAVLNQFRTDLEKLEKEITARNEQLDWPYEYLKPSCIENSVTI
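Hydroperoxide product was detected by ferrous iron/xylenol orange as the 573 to 405 nm absorbance ratio. Arachidonic acid at 40 uM (final) was turned over for 30 min at room temperature by 150 nM human 12hLO, pH 7.0 Hepes buffer, after 15 min compound preincubation.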
TDP1 cell CPT – DT40-hTDP1 cell growth loss with CPT; chicken DT40 Tdp1-/-;hTDP1 cells + 20 nM CPT, ATP luminescence, 48 h; Potency, µM (doses to about 46.2 µM), actives largely listed as inhibitors; 420,000 compounds, 12% hits; AID 686979; also: nearly all actives have a fitted effect of over 55% in size
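Chicken DT40 Tdp1-/- cells stably complemented with human TDP1 were seeded at 400 cells/well in medium containing 20 nM camptothecin, exposed to pin-transferred compounds, and grown at 37 °C for at least 48 hr. Viability was read as ATP luminescence.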
VP16 counter – Gal4-VP16 reporter inhibition counter-screen; Drosophila S2 Gal4-VP16 UAS-luciferase, luminescence, 20 h; Potency, µM (top dose mostly 53.6 µM), most hits filed as inhibitors; 310,000 compounds, 3.5% hits;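 also: Gal4-VP16 expression switched on by copper sulfate through the metallothionein promoter; nearly all actives have a fitted effect of over 50% in size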
Hits are given with their value; - = inactive; ? = inconclusive; . = no result given; ! = not confirmed by another sample; [ ] = another dose, or the depositor's remark. Most compounds without a hit are left out; they make up all but 15% or so of the library. Calls follow the shape of the dose curve; as a rule, active = well fitted curve in the direction sought with a large enough effect; inconclusive = small, poorly fitted or top-dose-only effect, or another doubt; inactive = no such curve, though single readings can be large; an effect the other way counts as inactive or inconclusive.

SMILES | TDP1 cell noCPT | RORgamma inh | ELG1 repair inh | 12-LOX inh | TDP1 cell CPT | VP16 counter
COc1cc(NC(=O)c2ccco2)c(OC)cc1NC(=O)CCC(=O)Nc1cc(C)ccc1C | - | - | ? | - | - | -
CCc1nc2c(c(=O)c3ccccc3n2C)c(=O)n1-c1ccc(F)cc1 | ? | - | - | - | - | -
CN(C)c1nc(=S)nc(NCc2ccccc2)[nH]1 | ? | - | - | ? | ? | -[10 µM]
O=C(CC[C@@H]1CNC(=O)[C@@H]2C[C@H](NCc3ccc(CO)o3)CN12)NCc1ccccc1 | . | . | . | - | . | .
O=C1NCCOCCCN(C(=O)CC2CCCC2)[C@H]2CCCC[C@@H]12 | . | . | . | - | . | .
CCC(C)C(=O)Nc1nc(C)c(-c2csc(Nc3cc(Cl)ccc3OC)n2)s1 (centres undefined) | 10µM | ? | ? | - | 15µM | ?
CCC(C)CCN1C(Nc2ccccc2)=NC[C@@H]1Cc1ccccc1 (some centres undefined) | 16.4µM | - | - | - | 20.6µM | -
CC(C)CCN1C(Nc2ccccc2)=NC[C@@H]1CC(C)C | ? | - | - | - | 14.6µM | -
COc1ccccc1N1CN(Cc2cccnc2)Cn2c1nc(C)c(Cc1ccccc1)c2=O | . | . | . | - | . | .
O=C(O)CCCc1ccc2c(c1)CCc1ccccc1-2 | - | . | ? | - | ? | .
CC(=O)c1ccc(NC(=O)COC(=O)Cc2cccc3ccccc23)cc1 | . | . | . | - | . | .
CCOC(=O)c1c(C)n(-c2ccccc2)c2ccc(OC(=O)c3ccccc3NC(=O)C(C)(C)C)cc12 | 12µM | . | . | ? | ? | .
COc1ccc(-c2noc(-c3ccc(Cl)cc3[N+](=O)[O-])n2)cc1OC | ? | - | ? | - | - | -
O=C(NCC(c1ccco1)S(=O)(=O)c1ccc(Cl)cc1)c1ccc(C(F)(F)F)cc1 (centres undefined) | 11.6µM | . | . | - | 9.2µM | .
CC(Sc1ccc(Cl)cc1)C(=O)NNC(=O)c1ccccc1O (centres undefined) | 7.3µM | ? | ? | - | 16µM | -
Cc1ccc(S(=O)(=O)N2CCN(Cc3nnc(-c4c(-c5ccccc5)noc4C)o3)CC2)cc1 | 14.6µM | . | ? | - | 14.6µM | .
CCC(=O)Nc1ccc2oc(-c3ccc(OC)c(Br)c3)nc2c1 | . | . | . | - | . | .
Cc1ccc(Cn2c(CN3CCC(C(=O)NCC(C)c4ccccc4)CC3)cc3ccccc32)cc1 (centres undefined) | 26µM | . | . | - | ? | .
Cc1ccc(C(=O)Nc2ccccc2-c2nc(Cc3ccccc3)no2)cn1 | . | . | . | - | . | .
CCN(CC)S(=O)(=O)NC(C)Cc1ccco1 (centres undefined) | . | . | . | - | . | .
CCn1c(SCC(=O)c2ccc(O)c(O)c2)nnc1-c1ccc(C)cc1 | ? | - | - | ? | 23µM | -
CCOc1ccc(CC(=O)N2CCN(C(=O)c3nnn4c3COC(c3ccc(C)cc3)C4)CC2)cc1 (centres undefined) | . | . | . | - | . | .
CCOc1ccccc1N(CC(=O)Nc1ccc(OC)c(OC)c1)S(=O)(=O)c1ccccc1 | ? | ? | - | - | ? | -
CC(=O)NCc1ccc(-c2csc(-c3ccc(C(C)C)cc3)n2)o1 | . | . | . | - | . | .
O=C(c1[nH]nc2c1COc1ccccc1-2)N1CCC(Cc2nncn2CC2CC2)CC1 | . | . | . | - | . | .
SMILES | TDP1 cell noCPT | RORgamma inh | ELG1 repair inh | 12-LOX inh | TDP1 cell CPT | VP16 counter
CCCCNc1nc2c(c(=O)n(Cc3ccc(Cl)cc3)c(=O)n2C)n1C | 16.4µM | . | . | ? | 20.6µM | .
O=C(COc1ncnc2ccc(Br)cc12)Nc1ccc(F)cc1F | . | . | . | - | . | .
COc1ccc(C(C(=O)NC2CCCC2)N(C(=O)c2snc(-c3ccc(F)cc3)c2N)c2ccccc2)cc1 (centres undefined) | 20.6µM | - | - | - | 14.6µM | -
O=C(c1ccccc1)c1ccc(OCC(=O)N(Cc2nc3ccccc3c(=O)[nH]2)CC2CCCO2)cc1 (centres undefined) | . | . | . | - | . | .
Cc1ccc(S(=O)(=O)CCSC(=N)N)cc1 | 16µM | - | ? | - | ? | -
CC(C)n1c(/N=C/c2c[nH]c3ccccc23)nc2ccccc21 | - | - | - | ? | ? | -
CC(C)(C)Nc1nc(NN)nc(NC(C)(C)C)n1 | ? | 7.1µM | - | - | ? | 20µM
CCCN1C(=O)C(CC(=O)N2CCOCC2)Sc2ncccc21 (centres undefined) | . | . | . | - | . | .
O=C(O)CCSC1CC(=O)N(c2ccccc2)C1=O (centres undefined) | - | - | - | . | - | -
Nc1ccc2c(c1)OC1(CCCCC1)O2 | 16.4µM | - | - | - | ? | -[10 µM]
COCOCCn1cc(CN2CCS(=O)(=O)N(Cc3ccc(-c4ccc(OC)nc4)cc3)C(C(C)C)C2=O)nn1 (centres undefined) | 8.2µM | . | . | ? | 13µM | .
c1csc(CNc2nc(Oc3ccncc3)c3sccc3n2)c1 | - | . | . | - | - | .
CCOc1ccc(CCN2C(=S)N([C@@H](Cc3ccc(O)cc3)CN3CCC[C@@H]3CN3C(=S)NC[C@@H]3Cc3ccccc3)C[C@@H]2CC(C)C)cc1 | 9.2µM | . | . | ? | 10.3µM | .
CCC(CC)C(=O)N(C)c1c(C)nc2c(OCc3ccc(Cl)cc3)cccn12 | ? | . | . | ? | 8.2µM | .
COc1ccc(OCC(=O)Nc2ccc3c(c2)nc(CCNC(=O)c2ccco2)n3C)cc1 | - | . | . | - | - | .
CCNc1nc(-c2ccc(Br)cc2)cs1 | . | . | . | - | . | .
COc1cc(OC)c(/C=C/c2c3ccccc3cc[n+]2C)c(OC)c1 | 0.089µM | . | . | . | 0.32µM | .
COc1ccc(Cl)cc1N(CC(=O)NC1CC2CCC1C2)S(=O)(=O)c1ccccc1 (centres undefined) | ? | - | - | - | 20.6µM | -
Cc1ccc2oc(-c3cccc(NC(=O)c4ccccc4[N+](=O)[O-])c3C)nc2c1 | . | . | . | - | . | .
CC(=O)Nc1ccc(NC(=O)c2cc(C)nc3ccccc23)cc1 | . | . | . | - | . | .
CCCCc1oc2ccc(NS(C)(=O)=O)cc2c1C(=O)c1ccc(OCCCN(CCCC)CCCC)cc1 | 5.96µM | . | . | 39.8µM! | 4.73µM | .
CCn1c(SCC(=O)c2[nH]c(C)c(C(C)=O)c2C)nnc1-c1cccs1 | 18.4µM | ? | ? | - | ? | -
Cc1ccc(-c2csc(/C(C#N)=C(\O)CCl)n2)cc1 | ? | ? | ? | - | ? | ?
O=C(c1ccc2ccccc2c1)C1CCCN(C(=O)c2cccnc2)C1 (centres undefined) | 15µM | - | - | - | 16µM | -
